From PubChem BioAssay (NCI)
Several values for one entry are separate records, joined by “and”; a condition that tells them apart may be missing. Equal entries are not always repeated. About 83,000 compounds went through this panel and 20% of them were active in at least one assay; those are over-represented in the sample as a whole.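 Testing used 96-well plates and a 48-hour single-concentration exposure. Example: -40 means 40% of the starting cells died.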 Activity calls are given as the source filed them. The calls were made as follows: active = growth percent below 10; inactive = the rest.

Columns and labels:
Test in all cases: NCI-60 one-dose screen, 48 h (100 = growth as untreated, 0 = no growth, -100 = all killed)
Settings in all cases: 10 µM unless noted
T-47D breast = test system: T-47D breast
BT-549 breast = test system: BT-549 breast
MDA-MB-435 melanoma = test system: MDA-MB-435 melanoma
SW-620 colon = test system: SW-620 colon
MCF7 breast = test system: MCF7 breast
HCT-116 colon = test system: HCT-116 colon
HCC-2998 colon = test system: HCC-2998 colon
KM12 colon = test system: KM12 colon

Measured: growth

CCN(CC)CCCN1C(=O)c2c(c(C)c3c(oc4cc(OC)ccc43)c2C)C1=O
active: MCF7 breast -14.7%
inactive: T-47D breast 112% | BT-549 breast 98.8% | MDA-MB-435 melanoma 103% | SW-620 colon 87.3% | HCT-116 colon 74.3% | HCC-2998 colon 98.1% | KM12 colon 96.9%

CCCCCCCCCCCCCCCCCCn1cc(COc2ccc(C=O)cc2)nn1
inactive: T-47D breast 88.6% | BT-549 breast 100% | MDA-MB-435 melanoma 109% | SW-620 colon 104% | MCF7 breast 92.8% | HCT-116 colon 76.8% | HCC-2998 colon 99.8% | KM12 colon 86.3%

OCCN1CCN(c2cc(-c3cccc(OC(F)(F)F)c3)nc3ccc(N4CCCC4)cc23)CC1
active: SW-620 colon 2.96%
inactive: T-47D breast 32.2% | BT-549 breast 80.5% | MDA-MB-435 melanoma 29.7% | MCF7 breast 17.5% | HCT-116 colon 15.6% | HCC-2998 colon 22.9% | KM12 colon 23.4%

COc1cc(C=O)ccc1Oc1ccc([N+](=O)[O-])cc1[N+](=O)[O-]
inactive: T-47D breast 75.2% | BT-549 breast 98% | MDA-MB-435 melanoma 112% | SW-620 colon 91.7% | MCF7 breast 99.2% | HCT-116 colon 94.9% | HCC-2998 colon 109% | KM12 colon 105%

CN1CCN(Cc2ccc(NC(=O)c3cccc(C#Cc4c(N)ncc5ccc(F)cc45)c3)cc2C(F)(F)F)CC1
inactive: T-47D breast 14.8% | BT-549 breast 28.5%
active: MDA-MB-435 melanoma -95.9% | SW-620 colon -91.6% | MCF7 breast -80.9% | HCT-116 colon -93.1% | HCC-2998 colon -86.8% | KM12 colon -82.1%

O=c1c2c([nH]c3ccccc13)CCCC2
inactive: T-47D breast 105% and 55.5% | BT-549 breast 106% and 59% | SW-620 colon 92.6% and 16.1% | MCF7 breast 88.7% and 17.7% | HCT-116 colon 95.6% and 23.5% | HCC-2998 colon 55.5% | KM12 colon 99.2% and 19.7%
103% (inactive) and -56.9% (active): MDA-MB-435 melanoma

CN1C(=O)N(C)C2(c3ccccc3)N(CC(=O)Nc3ccccc3O)C(=O)NC12c1ccccc1 (stereo unspecified)
inactive: T-47D breast 98.5% | BT-549 breast 104% | MDA-MB-435 melanoma 106% | SW-620 colon 97.4% | MCF7 breast 101% | HCT-116 colon 98.3% | HCC-2998 colon 118% | KM12 colon 105%

[2H]C([2H])([2H])Oc1cc(F)ccc1/C=C/C(=O)/C=C(/C=C/c1ccc(F)cc1OC([2H])([2H])[2H])OB(F)F
inactive: T-47D breast 33.1% | BT-549 breast 36.8% | MDA-MB-435 melanoma 16.5% | SW-620 colon 22.3% | MCF7 breast 20.1% | HCC-2998 colon 56% | KM12 colon 61.6%
active: HCT-116 colon -11.1%

CN1CCN(c2ccc(/C=C/C(=O)c3ccc(O)cc3)cc2)CC1
inactive: T-47D breast 83.6% | BT-549 breast 97.7% | MDA-MB-435 melanoma 100% | SW-620 colon 99.5% | MCF7 breast 89.7% | HCT-116 colon 99.2% | HCC-2998 colon 102% | KM12 colon 101%

Cc1ccc(-c2nc(SCC(=O)c3ccc(C#N)cc3)[nH]c(=O)c2C#N)cc1
inactive: T-47D breast 100% | BT-549 breast 101% | MDA-MB-435 melanoma 106% | SW-620 colon 112% | MCF7 breast 96.5% | HCT-116 colon 88.9% | HCC-2998 colon 107% | KM12 colon 93.6%

Cc1nc2cccc(NCCCCC(=O)NO)c2c(=O)n1-c1ccccc1
inactive: T-47D breast 54.5% | BT-549 breast 86.8% | MDA-MB-435 melanoma 53.8% | SW-620 colon 47.5% | MCF7 breast 57.9% | HCT-116 colon 27.3% | HCC-2998 colon 82% | KM12 colon 73.8%

COC(=O)[C@H]1Cc2c([nH]c3ccccc23)[C@@H](c2cccs2)N1
inactive: T-47D breast 92.9% | BT-549 breast 102% | MDA-MB-435 melanoma 100% | SW-620 colon 100% | MCF7 breast 103% | HCT-116 colon 104% | HCC-2998 colon 102% | KM12 colon 100%

CCN1CCN(CC(=O)Nc2nc3ccc(NCc4ccc(C)cc4)cc3s2)CC1
active: MDA-MB-435 melanoma -41.8%
inactive: T-47D breast 50.7% | BT-549 breast 88% | SW-620 colon 44.2% | MCF7 breast 35.6% | HCT-116 colon 13% | HCC-2998 colon 80.9% | KM12 colon 73%

O=C(/C=C/c1cccs1)Nc1ncc(Cc2ccc(Cl)c(Cl)c2)s1
active: MDA-MB-435 melanoma -23.2%
inactive: T-47D breast 49% | BT-549 breast 80.9% | SW-620 colon 37.5% | MCF7 breast 26.8% | HCT-116 colon 45.2% | HCC-2998 colon 53.8% | KM12 colon 22%

COc1cc(-c2nn(-c3cccc(NC(=O)CCN4CCN(C)CC4)c3)cc2-c2ccncc2)ccc1Cl
active: MDA-MB-435 melanoma -46.3%
inactive: T-47D breast 35.3% | BT-549 breast 22.4% | SW-620 colon 26.8% | MCF7 breast 13.8% | HCT-116 colon 17% | HCC-2998 colon 54.7% | KM12 colon 22.2%

O=c1c(/C=C/c2ccco2)nnc2sc(Nc3ccc(Cl)cc3)nn12
inactive: T-47D breast 88.2% | BT-549 breast 99.9% | MDA-MB-435 melanoma 100% | SW-620 colon 103% | MCF7 breast 82.5% | HCT-116 colon 99% | HCC-2998 colon 96.3% | KM12 colon 103%

CC(=O)OC[C@]12CCC(C)(C)C=C1[C@H]1CC[C@@H]3[C@@]4(C)CCCNC(C)(C)[C@@H]4CC[C@@]3(C)[C@]1(C)CC2
inactive: T-47D breast 51.8% | BT-549 breast 63.8% | MDA-MB-435 melanoma 29.7% | SW-620 colon 49.9% | MCF7 breast 46.6% | HCT-116 colon 34.1% | HCC-2998 colon 49% | KM12 colon 25.5%

N#CC1=C(N)Oc2c(sc3c(Br)cccc23)C1c1ccccn1 (stereo unspecified)
inactive: T-47D breast 34.3% | BT-549 breast 31.4% | MDA-MB-435 melanoma 77.4% | SW-620 colon 34.8% | MCF7 breast 18.8% | HCT-116 colon 27.9% | HCC-2998 colon 72.9% | KM12 colon 34.9%

C=C1C(=O)O[C@H]2[C@H]1CC/C(CNS(=O)(=O)c1ccc3ccccc3c1)=C\CC[C@@]1(C)O[C@@H]21
inactive: KM12 colon 64.8%
active: T-47D breast -67.4% | BT-549 breast -9.57% | MDA-MB-435 melanoma 0.587% | SW-620 colon -29.8% | MCF7 breast -56.9% | HCT-116 colon -87.2% | HCC-2998 colon -57.7%

COc1cc(C(=O)c2ccccc2C(=O)O)c(OC)c2c1CCCC2
inactive: T-47D breast 90.9% and 95.7% | BT-549 breast 95.8% and 101% | MDA-MB-435 melanoma 100% and 107% | SW-620 colon 98.2% and 106% | MCF7 breast 97.4% and 99.5% | HCT-116 colon 95.6% and 95.4% | HCC-2998 colon 107% and 101% | KM12 colon 98.7% and 104%

C=C(C)[C@@H]1CC[C@]2(C(=O)N3CCN(C)CC3)CC[C@]3(C)[C@H](CC[C@@H]4[C@@]5(C)CC(CCCNC(C)=O)(CCCNC(C)=O)[C@H](OC(C)=O)C(C)(C)[C@@H]5CC[C@]43C)[C@@H]12
inactive: T-47D breast 89.9% | BT-549 breast 104% | MDA-MB-435 melanoma 94.4% | SW-620 colon 99.2% | MCF7 breast 89.1% | HCT-116 colon 90.7% | HCC-2998 colon 106% | KM12 colon 107%

CN1CCN(Cc2ccc(NC(=O)c3nc4ccc5[nH]ncc5c4c4c3CCCC4)cc2C(F)(F)F)CC1
active: T-47D breast -69.3% | BT-549 breast -78.5% | MDA-MB-435 melanoma -82.6% | SW-620 colon -60% | MCF7 breast -68.5% | HCT-116 colon -90.4% | HCC-2998 colon -80.7% | KM12 colon -73.4%
